# Source: PubChem BioAssay
# Records with an inconclusive call do not appear. Active and inactive are the calls of the source. How the calls were made is not given here.
# Tests used:
# [1] = molecular target: L-lactate dehydrogenase (Plasmodium falciparum (isolate CDC / Honduras)) (UniProt Q27743); assay: PfLDH activity inhibition – cell lysate, 3D7 strain, counter-screen for P. falciparum growth inhibition project (AID 2304);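 further: 0% = vehicle and 100% = reference inhibitor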; details: P. falciparum 3D7 crude extract, LDH APAD/NBT absorbance; at 2 µM; stronger effect = higher value
# L-lactate dehydrogenase (Plasmodium falciparum (isolate CDC / Honduras)), sequence (Q27743 whole entry, looked up): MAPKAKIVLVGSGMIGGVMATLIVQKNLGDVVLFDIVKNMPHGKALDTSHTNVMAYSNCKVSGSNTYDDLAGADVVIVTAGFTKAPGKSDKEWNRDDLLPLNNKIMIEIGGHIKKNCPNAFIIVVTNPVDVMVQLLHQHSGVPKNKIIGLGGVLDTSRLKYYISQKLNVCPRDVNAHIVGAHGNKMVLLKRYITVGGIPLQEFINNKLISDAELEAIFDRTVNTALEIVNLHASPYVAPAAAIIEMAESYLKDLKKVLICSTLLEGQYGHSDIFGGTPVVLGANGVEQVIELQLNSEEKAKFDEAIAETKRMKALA
# [2] = inhibition of 3D7 malaria parasite growth – strain 3D7 (AID 2306);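 further: 0% = DMSO wells and 100% = chloroquine plus artemisinin control wells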; details: P. falciparum 3D7 erythrocytic growth, LDH absorbance, 72 h; at 2 µM; stronger effect = higher value
# [3] = protection against mutant huntingtin cytotoxicity, PC12 cells, LDH release (AID 1610); details: PC12 mutant huntingtin toxicity, final LDH at 4 uM, stronger effect = lower value
Compound,inhibition [1],growth inhibition [2],normalised LDH release [3]
COc1cc(Cc2cnc(N)nc2N)cc(OC)c1OC,3% (inactive),88% (active),
CC(C)(C)c1ccc(C(O)CCCN2CCC(C(O)(c3ccccc3)c3ccccc3)CC2)cc1 (stereo not drawn),,,1
